ChEMBL document CHEMBL1961873, “Compounds: GSK PKIS; Assays: Nanosyn kinase panel” (2012)

How the values were obtained:
[1] = target: T1, 3-phosphoinositide-dependent protein kinase 1 (Homo sapiens) (UniProt O15530); details: at 0.1 µM;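 further: values are mean inhibition of PDK1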
T1 sequence (whole entry): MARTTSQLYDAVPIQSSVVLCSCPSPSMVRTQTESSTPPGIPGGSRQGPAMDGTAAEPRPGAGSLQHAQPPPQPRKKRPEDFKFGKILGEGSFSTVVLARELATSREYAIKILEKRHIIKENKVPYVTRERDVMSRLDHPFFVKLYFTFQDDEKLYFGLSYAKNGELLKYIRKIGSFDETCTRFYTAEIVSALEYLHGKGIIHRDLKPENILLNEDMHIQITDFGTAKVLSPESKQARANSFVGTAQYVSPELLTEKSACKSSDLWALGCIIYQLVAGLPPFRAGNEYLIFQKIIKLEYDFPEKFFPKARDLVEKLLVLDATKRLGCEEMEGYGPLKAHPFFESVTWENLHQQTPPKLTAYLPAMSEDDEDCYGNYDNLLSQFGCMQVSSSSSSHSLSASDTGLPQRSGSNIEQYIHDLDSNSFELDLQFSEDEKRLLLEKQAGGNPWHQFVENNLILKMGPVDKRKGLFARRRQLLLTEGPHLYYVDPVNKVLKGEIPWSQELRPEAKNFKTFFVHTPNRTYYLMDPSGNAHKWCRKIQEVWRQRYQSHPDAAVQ

[2] = target: cAMP-dependent protein kinase catalytic subunit alpha (Homo sapiens) (UniProt P17612); details: at 0.1 µM
[3] = target: cAMP-dependent protein kinase catalytic subunit alpha (Homo sapiens) (UniProt P17612); details: at 1 µM
[4] = target: Protein kinase C alpha type (Homo sapiens) (UniProt P17252); details: at 0.1 µM
[5] = target: Protein kinase C alpha type (Homo sapiens) (UniProt P17252); details: at 1 µM
[6] = target: Protein kinase C beta type (Homo sapiens) (UniProt P05771); details: at 0.1 µM
Sequence of Protein kinase C beta type (Homo sapiens) (P05771 2-671 limits assumed): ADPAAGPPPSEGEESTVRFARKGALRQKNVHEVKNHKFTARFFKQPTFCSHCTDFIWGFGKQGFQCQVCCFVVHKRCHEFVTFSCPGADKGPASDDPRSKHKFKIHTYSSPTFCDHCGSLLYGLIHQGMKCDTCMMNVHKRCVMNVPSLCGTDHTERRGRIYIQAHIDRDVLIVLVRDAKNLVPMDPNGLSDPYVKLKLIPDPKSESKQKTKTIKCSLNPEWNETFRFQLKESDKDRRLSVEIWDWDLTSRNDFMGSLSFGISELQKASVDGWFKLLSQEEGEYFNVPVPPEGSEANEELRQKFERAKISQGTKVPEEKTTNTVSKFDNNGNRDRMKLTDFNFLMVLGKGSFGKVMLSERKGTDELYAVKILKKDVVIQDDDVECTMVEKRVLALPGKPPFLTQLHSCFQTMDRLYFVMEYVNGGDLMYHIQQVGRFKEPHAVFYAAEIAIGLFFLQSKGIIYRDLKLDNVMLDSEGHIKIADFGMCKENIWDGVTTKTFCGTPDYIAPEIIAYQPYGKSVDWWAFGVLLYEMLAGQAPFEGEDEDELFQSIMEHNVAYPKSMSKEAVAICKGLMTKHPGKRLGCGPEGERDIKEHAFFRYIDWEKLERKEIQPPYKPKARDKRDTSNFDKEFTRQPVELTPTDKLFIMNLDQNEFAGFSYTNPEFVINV

[7] = target: Protein kinase C beta type (Homo sapiens) (UniProt P05771); details: at 1 µM
[8] = target: Protein kinase C eta type (Homo sapiens) (UniProt P24723); details: at 0.1 µM
Sequence of Protein kinase C eta type (Homo sapiens) (P24723 whole entry): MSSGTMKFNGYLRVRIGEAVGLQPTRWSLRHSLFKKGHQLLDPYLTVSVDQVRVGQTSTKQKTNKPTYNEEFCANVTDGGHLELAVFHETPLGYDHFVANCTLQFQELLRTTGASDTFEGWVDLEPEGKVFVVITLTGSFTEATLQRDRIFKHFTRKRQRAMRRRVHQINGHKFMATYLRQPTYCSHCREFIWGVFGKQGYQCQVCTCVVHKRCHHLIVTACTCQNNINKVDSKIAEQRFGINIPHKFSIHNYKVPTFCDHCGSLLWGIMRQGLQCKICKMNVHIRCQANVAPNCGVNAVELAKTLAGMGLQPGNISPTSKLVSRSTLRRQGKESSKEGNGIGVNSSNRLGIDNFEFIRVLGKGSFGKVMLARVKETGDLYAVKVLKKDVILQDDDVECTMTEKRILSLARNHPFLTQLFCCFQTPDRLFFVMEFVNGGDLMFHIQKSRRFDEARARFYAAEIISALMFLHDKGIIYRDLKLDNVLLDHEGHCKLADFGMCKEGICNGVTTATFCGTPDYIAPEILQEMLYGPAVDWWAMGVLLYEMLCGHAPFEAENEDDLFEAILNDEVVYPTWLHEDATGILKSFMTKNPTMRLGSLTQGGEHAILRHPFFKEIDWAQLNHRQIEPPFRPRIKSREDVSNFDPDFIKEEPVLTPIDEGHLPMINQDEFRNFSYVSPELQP

[9] = target: Protein kinase C eta type (Homo sapiens) (UniProt P24723); details: at 1 µM
[10] = target: Protein kinase C gamma type (Homo sapiens) (UniProt P05129); details: at 0.1 µM
[11] = target: Protein kinase C gamma type (Homo sapiens) (UniProt P05129); details: at 1 µM
[12] = target: T2, Protein kinase C iota type (Homo sapiens) (UniProt P41743); details: at 0.1 µM
T2 sequence (whole entry): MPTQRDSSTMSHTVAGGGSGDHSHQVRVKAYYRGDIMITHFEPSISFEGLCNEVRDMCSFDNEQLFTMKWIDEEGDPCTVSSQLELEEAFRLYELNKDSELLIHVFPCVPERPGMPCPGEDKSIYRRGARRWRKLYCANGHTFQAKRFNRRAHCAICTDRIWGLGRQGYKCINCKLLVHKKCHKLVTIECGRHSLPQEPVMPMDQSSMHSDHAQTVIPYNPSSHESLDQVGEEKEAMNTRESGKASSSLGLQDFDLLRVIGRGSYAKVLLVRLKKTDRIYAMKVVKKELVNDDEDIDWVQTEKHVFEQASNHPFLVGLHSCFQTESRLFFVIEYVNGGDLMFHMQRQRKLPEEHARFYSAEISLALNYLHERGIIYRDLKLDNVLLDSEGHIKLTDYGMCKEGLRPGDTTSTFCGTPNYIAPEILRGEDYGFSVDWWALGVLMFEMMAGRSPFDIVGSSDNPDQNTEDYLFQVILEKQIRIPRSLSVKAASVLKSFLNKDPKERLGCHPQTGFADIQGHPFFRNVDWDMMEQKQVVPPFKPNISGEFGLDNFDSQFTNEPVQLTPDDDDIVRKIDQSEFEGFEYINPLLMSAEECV

[13] = target: T2, Protein kinase C iota type (Homo sapiens); details: at 1 µM
[14] = target: Protein kinase C theta type (Homo sapiens) (UniProt Q04759); details: at 0.1 µM
Sequence of Protein kinase C theta type (Homo sapiens) (Q04759 whole entry, looked up): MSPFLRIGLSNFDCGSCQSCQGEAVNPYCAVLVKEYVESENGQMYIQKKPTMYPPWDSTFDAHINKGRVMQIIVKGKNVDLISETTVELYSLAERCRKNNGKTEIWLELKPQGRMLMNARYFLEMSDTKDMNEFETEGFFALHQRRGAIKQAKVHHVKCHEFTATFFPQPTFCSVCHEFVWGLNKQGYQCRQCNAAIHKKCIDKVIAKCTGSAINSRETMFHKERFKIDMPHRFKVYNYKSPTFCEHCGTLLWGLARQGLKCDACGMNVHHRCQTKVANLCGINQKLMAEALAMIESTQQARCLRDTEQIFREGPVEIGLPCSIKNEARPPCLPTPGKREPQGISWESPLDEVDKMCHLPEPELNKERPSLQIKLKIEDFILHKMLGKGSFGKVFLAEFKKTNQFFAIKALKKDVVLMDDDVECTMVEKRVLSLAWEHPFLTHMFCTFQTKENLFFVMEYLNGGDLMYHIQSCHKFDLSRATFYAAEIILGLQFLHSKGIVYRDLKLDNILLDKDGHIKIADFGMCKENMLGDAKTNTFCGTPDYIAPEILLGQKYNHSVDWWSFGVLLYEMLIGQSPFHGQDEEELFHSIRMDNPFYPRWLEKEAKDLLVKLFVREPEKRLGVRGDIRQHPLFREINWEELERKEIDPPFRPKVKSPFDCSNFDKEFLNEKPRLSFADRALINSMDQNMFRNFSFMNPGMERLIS

[15] = target: Protein kinase C theta type (Homo sapiens) (UniProt Q04759); details: at 1 µM
[16] = target: Protein kinase C beta type (Homo sapiens) (UniProt P05771); details: at 0.1 µM; remark: listed apart in the source
[17] = target: Protein kinase C beta type (Homo sapiens) (UniProt P05771); details: at 1 µM; remark: listed apart in the source
[18] = target: T3, Serine/threonine-protein kinase D1 (Homo sapiens) (UniProt Q15139); details: at 0.1 µM
T3 sequence (whole entry): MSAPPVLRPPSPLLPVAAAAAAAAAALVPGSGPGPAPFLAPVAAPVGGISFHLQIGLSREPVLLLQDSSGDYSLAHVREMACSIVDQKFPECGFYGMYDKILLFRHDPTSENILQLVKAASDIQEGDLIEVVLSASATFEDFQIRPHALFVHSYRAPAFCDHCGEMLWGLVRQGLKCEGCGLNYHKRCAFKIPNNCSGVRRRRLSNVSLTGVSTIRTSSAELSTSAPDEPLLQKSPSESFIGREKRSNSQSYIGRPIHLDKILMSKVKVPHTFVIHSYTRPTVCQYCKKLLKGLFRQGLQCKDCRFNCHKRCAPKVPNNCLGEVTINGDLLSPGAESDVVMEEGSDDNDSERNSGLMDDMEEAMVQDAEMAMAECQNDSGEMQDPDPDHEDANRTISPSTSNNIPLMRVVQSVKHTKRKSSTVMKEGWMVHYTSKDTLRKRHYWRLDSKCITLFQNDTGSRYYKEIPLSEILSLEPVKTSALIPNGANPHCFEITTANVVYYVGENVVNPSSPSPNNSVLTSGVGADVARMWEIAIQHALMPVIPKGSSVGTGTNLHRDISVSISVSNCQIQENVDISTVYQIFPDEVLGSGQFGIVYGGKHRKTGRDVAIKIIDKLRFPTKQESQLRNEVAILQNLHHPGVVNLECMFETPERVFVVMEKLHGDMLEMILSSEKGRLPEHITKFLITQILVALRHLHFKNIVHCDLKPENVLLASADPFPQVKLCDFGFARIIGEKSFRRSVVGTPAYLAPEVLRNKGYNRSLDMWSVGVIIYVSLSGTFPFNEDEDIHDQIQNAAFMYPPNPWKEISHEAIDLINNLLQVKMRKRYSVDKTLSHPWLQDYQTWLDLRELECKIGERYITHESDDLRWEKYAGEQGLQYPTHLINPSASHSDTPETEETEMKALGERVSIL

[19] = target: T3, Serine/threonine-protein kinase D1 (Homo sapiens); details: at 1 µM
[20] = target: T4, Serine/threonine-protein kinase D2 (Homo sapiens) (UniProt Q9BZL6); details: at 0.1 µM;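 further: reported percent inhibition values are means, part of the GSK PKIS kinase panel screen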
T4 sequence (whole entry): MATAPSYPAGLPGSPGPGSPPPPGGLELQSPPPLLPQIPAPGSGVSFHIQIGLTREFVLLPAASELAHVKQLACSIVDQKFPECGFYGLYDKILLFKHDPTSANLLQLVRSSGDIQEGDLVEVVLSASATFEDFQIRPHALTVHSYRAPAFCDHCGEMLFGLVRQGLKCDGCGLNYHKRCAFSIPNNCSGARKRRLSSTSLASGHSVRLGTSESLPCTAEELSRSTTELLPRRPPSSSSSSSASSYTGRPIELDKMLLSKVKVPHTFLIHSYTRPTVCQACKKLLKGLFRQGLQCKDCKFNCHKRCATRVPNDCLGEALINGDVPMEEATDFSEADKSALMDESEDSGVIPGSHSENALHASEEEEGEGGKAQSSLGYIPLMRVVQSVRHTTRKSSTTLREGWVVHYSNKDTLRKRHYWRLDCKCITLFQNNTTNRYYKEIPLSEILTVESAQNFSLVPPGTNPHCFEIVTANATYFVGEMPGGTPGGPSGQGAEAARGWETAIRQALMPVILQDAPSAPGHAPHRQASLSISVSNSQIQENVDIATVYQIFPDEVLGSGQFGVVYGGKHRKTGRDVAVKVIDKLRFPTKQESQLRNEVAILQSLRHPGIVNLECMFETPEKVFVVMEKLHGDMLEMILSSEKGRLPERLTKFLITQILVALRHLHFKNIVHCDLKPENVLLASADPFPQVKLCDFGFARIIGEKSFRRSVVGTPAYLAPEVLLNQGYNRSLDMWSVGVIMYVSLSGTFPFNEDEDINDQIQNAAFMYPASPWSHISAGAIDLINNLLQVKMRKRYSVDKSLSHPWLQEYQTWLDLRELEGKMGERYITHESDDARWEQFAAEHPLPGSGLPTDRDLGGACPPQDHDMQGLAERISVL

Row | Structure (SMILES) | inhibition [1] [%] | inhibition [2] [%] | inhibition [3] [%] | inhibition [4] [%] | inhibition [5] [%] | inhibition [6] [%] | inhibition [7] [%] | inhibition [8] [%] | inhibition [9] [%] | inhibition [10] [%] | inhibition [11] [%] | inhibition [12] [%] | inhibition [13] [%] | inhibition [14] [%] | inhibition [15] [%] | inhibition [16] [%] | inhibition [17] [%] | inhibition [18] [%] | inhibition [19] [%] | inhibition [20] [%]
1 | CCn1c(-c2nonc2N)nc2c(N3CCCC3)nccc21 | -1.76 | -0.34 | 1.34 | -0.23 | 0.84 | 0.38 | 13.4 | 1.82 | 11.2 | -1.48 | 2.66 | 0.51 | -0.25 | -0.32 | 0.44 | -1.87 | 2.46 | -0.28 | -0.14 | -1.19
2 | CS(=O)(=O)CCNCc1nc(-c2ccc3ncnc(Nc4ccc(F)c(Cl)c4)c3c2)cs1 | 1.98 | 1.17 | 1.29 | 0.29 | 0.92 | 1.56 | 2.07 | 1.59 | 3.26 | 2.71 | 0.73 | -0.92 | -0.18 | 0.64 | 2.27 | -0.23 | 2.18 | 1.88 | 2.6 | 0.4
3 | Fc1cccc(COc2ccc(Nc3ncnc4sc(-c5cccs5)cc34)cc2Cl)c1 | -0.7 | 1.34 | 1.04 | -0.17 | 0.09 | -0.52 | -0.08 | 1.43 | 1.98 | -0.34 | 2.13 | 0.71 | 1.19 | 0.32 | 0.01 | -0.19 | 0.44 | 0.09 | 0.23 | -1.32
4 | O=C1NC(=O)C(N2CCc3ccccc32)=C1c1ccc(Cl)cc1 | 1.64 | 1.84 | 1.95 | 0.86 | 1.6 | -0.46 | 0.52 | 0.02 | 3.59 | 5.52 | 2.33 | 1.4 | 3.19 | 2.06 | 1.93 | 1.71 | 1.65 | 3.74 | 5.59 | 4.57
5 | CS(=O)(=O)Nc1ccc(N/C=C2\C(=O)Nc3ccccc32)cc1 | 2.23 | -2 | 0.29 | -0.53 | 0.61 | -0.94 | -1.13 | -0.7 | -4.5 | -3.28 | 0.03 | -1.38 | -0.98 | -1.09 | -0.74 | -1.02 | -0.85 | -2.24 | 3.18 | -0.04
6 | O=C1NC(=O)C(c2ccccc2Cl)=C1Nc1cccc(O)c1 | 0.81 | 1.52 | 2.92 | 0.83 | 3.41 | 0.31 | 5.5 | 2.05 | 5.24 | -3.81 | 1.06 | 1.73 | 3.13 | 1.38 | 3.85 | 2.15 | 14.5 | 2.34 | 4.55 | 1.91
7 | Cc1ccc(C(=O)NC2CCCCC2)cc1-c1ccc(C(=O)NCC2CC2)cc1 | 3.8 | 3.21 | 1.86 | 0.96 | 2.17 | 1.17 | 1.93 | 3.2 | -0.62 | 3.68 | 3.86 | 0.11 | 2.97 | 1.39 | 0.58 | 1.11 | 3.12 | 1.97 | 2.69 | 1.98
8 | CCc1cccc(NC(=O)Nc2ccc(Oc3ccc4nc(NC(=O)OC)[nH]c4c3)cc2)c1 | 2.37 | 2.93 | 0.86 | 0.7 | 0.72 | 0.28 | 1.12 | 2.69 | 2.14 | 1.95 | 2 | 0.46 | -1.58 | 0.42 | 1.12 | -0.27 | -1.17 | 1.25 | 1.01 | 0.52
9 | NC(=O)c1ccc(-c2nc(-c3ccccn3)c(-c3ccc4c(c3)OCO4)[nH]2)cc1 | 2.65 | 1 | 2.8 | 1.23 | 3.42 | -0.16 | 2.78 | -0.32 | -0.29 | -0.15 | 3.47 | 0.81 | -0.05 | 0.77 | 1.31 | 1.96 | 5.1 | 2.47 | 5.43 | 2.87
10 | NS(=O)(=O)c1ccc(N/N=C2\C(=O)Nc3ccc(C(=O)NCCc4c[nH]cn4)cc32)cc1 | 14.2 | 2.18 | 7.07 | 1.52 | 5.32 | 1.16 | -0.4 | 5.07 | 2.38 | 0.92 | 5.55 | 2.26 | 2.34 | 2.03 | 3.63 | 1.05 | 2.48 | 6.28 | 34.4 | 5.45
11 | CC1=C(C(=O)Nc2ccc3[nH]ncc3c2)C(c2ccc(F)cc2)NC(=O)N1 (stereo not given) | 0.63 | 3.81 | 30.4 | 0.69 | 0.39 | -0.65 | 1.36 | 3.55 | 10.8 | 0.38 | 2.9 | 1.83 | 1.22 | 1.63 | 3.15 | 1.62 | 1.76 | 3.15 | 8.16 | 3.76
12 | COc1cc2ncn(-c3cc(O[C@H](C)c4ccccc4Cl)c(C(N)=O)s3)c2cc1OC | 2.16 | 2.29 | 1.54 | -0.04 | 0.09 | 3.14 | 5.95 | 4.41 | 4.05 | 3.01 | 4.01 | 2.97 | 0.22 | 3.41 | 4.9 | 2.75 | 3.52 | 1.04 | 3.84 | 2.69
